# In the supplement of paper PMC10338343:
# ± gives the standard deviation.
# Key:
# [1] = system: MILI (PIWIL2) piRISC loaded with L1MC piRNA (26 nt); test: pre-steady-state target cleavage rate (min^-1); guide: L1MC piRNA 5'p-UAACUAAAUACUAUGCAAGCUGUAGG; higher = faster piRNA-guided slicing of the target; details: auxiliary factor: 500 nM mouse GTSF1;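 also: 1 nM active piRISC with 0.1 nM target library at 33 °C single turnover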
# How it was run: (§1)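 Cleave-'n-Seq measured uncleaved targets by sequencing after a transcribed, DNA-blocked target RNA library […] was mixed with 1 nM active affinity-purified piRISC holding one synthetic guide, with or without 500 nM GTSF1 partner protein, at 33 °C in HEPES–potassium acetate buffer for 0–8 or 0–960 min. Counts were normalised to depth and to weakly complementary targets, three trials were pooled, and k3 was capped at 0.0001 min^-1. A burst-and-steady-state fit gave the pre-steady-state cleavage rate.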
# [2] = system: EfPiwi piRISC loaded with L1MC piRNA (26 nt); test: pre-steady-state target cleavage rate (min^-1); auxiliary factor: 500 nM Ephydatia muelleri Gtsf1; guide: L1MC piRNA 5'p-UAACUAAAUACUAUGCAAGCUGUAGG; MIWI and MILI are mouse PIWI proteins and EfPiwi is from a freshwater sponge; tags in brackets are library labels; higher = faster piRNA-guided slicing of the target
# How it was run: as §1
Sequence,pre-steady-state target cleavage rate [1],pre-steady-state target cleavage rate [2]
UCCUGGAUCUGCUUGCAUAGUAUUUAGAUA,0.0934 ± 0.016,0.00401 ± 0.0022
UCCUGGUACUCCUUGCAUAGUAUUUAGAAA,0.0265 ± 0.01,0.00304 ± 0.0022
UCCUCCUUGAGCUUGCAUAGUAUUUAGAAA,0.145 ± 0.025,0.00549 ± 0.0018
UCCUGCUACAGGUUGCAUAGUAUUUAGAAA,0.0337 ± 0.011,0.00261 ± 0.0014
UCCUGCUACAGCUAGCAUAGUAUUUAGAAA,0.227 ± 0.051,0.00418 ± 0.0021
UCCUGGAACAGCUUGCGAUAGUAUUUAGUUA,0.00418 ± 0.0033,0.00523 ± 0.0018
UCCUCCUACACCUUGCAUAGUAUUUAGAAA,0.226 ± 0.05,0.00377 ± 0.0021
UCCUGCUACAGCUUGCAUUGUAUUUAGAAA,0.111 ± 0.03,0.00474 ± 0.0017
UCCUGGAACAGCUUGCAUUGUAUUUUGUUA,0.102 ± 0.013,0.00509 ± 0.0026
UCCUCGAACAGCUUGCAUAGUAUUUACAAA,0.0992 ± 0.021,0.00433 ± 0.0025
UCCUGGAUCAGCUUGGAUAGUAUUUAGAAA,0.0109 ± 0.0051,0.00249 ± 0.0024
UCCUGCUACACCUUCCAUAGUAUUUAGUUA,0.0271 ± 0.013,0.00334 ± 0.0022
UCCUGGAUGUCCUUGCAUAGUAUUUAAUUA,0.0833 ± 0.017,0.00439 ± 0.003
UCCUGGAACAGCUAUGCAUAGUAUUUAGUUA,0.21 ± 0.018,0.0102 ± 0.0029
UCCUCCUACAGCUUGCAUACUAUUUAGAUA,0.0353 ± 0.01,0.00315 ± 0.0027
UCCUGGUUGAGCUUGCAUAGUAUUUUCAAA,0.0103 ± 0.006,0.00218 ± 0.0021
UCCUGGAUGUGCUUGCAUAGUAUUUACGUUA,0.129 ± 0.026,0.00702 ± 0.0042
UCCUGGUACAGCUUGCUUAGUAUUUAGAAA,0.0808 ± 0.021,0.00224 ± 0.002
UCCUGCUACAGCUUCCAUAGUAUUUAGUUA,0.0846 ± 0.028,0.00342 ± 0.0012
UCCUCCUACAGCUUCCAUAGUAUUUAGUUA,0.0831 ± 0.025,0.0042 ± 0.0019
UCCUCCUUCAGCUUGCAUAGUAUUUAGAAA,0.119 ± 0.021,0.00603 ± 0.0031
UCCUCCUACACCUUGCAUAGUAUUUACUUA,0.128 ± 0.038,0.00326 ± 0.0032
UCCUGCUACAGCUUGCAUAGGAUUUAGUUA,0.00856 ± 0.0037,0.00356 ± 0.001
UCCUGCAACAGCUUGCAUAGUAUUUAGAUA,0.125 ± 0.024,0.00372 ± 0.002
UCCUGGAAGAGCUUGCAUAGUAUUUACAAA,0.0536 ± 0.02,0.00396 ± 0.0018
UCCUGGAUCAGCUUGCACUAGUAUUUAGUUA,0.00868 ± 0.0048,0.00365 ± 0.0027
UCCUCCUACAGCUUGCAUACUAUUUAGUAA,0.0473 ± 0.012,0.00454 ± 0.0033
UCCUCCUACAGCUUGCAUAGUAUUUUCAAA,0.232 ± 0.044,0.00383 ± 0.0027
